Assay [1] is described as follows: Cell Viability - N2a (AID 540).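 Further: plate controls were DMSO alone for no effect and tamoxifen control for full effect; nearly all actives have a fitted effect of over 45% in size.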 The following applies: N2a mouse neuroblastoma cell viability; at 92.2 µM (top of the series). Summed up: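 N2a mouse neuroblastoma, 1500 cells/well, 5 hr settle; compound 40 hr, 37 °C; CellTiter-Glo 20 min RT; luminescence; Hill-fit AC50.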
Assay [2] is described as follows: Cell Viability - NIH 3T3 (AID 541).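 Further: plate controls were DMSO alone for no effect and tamoxifen positive control for full effect; nearly all actives have a fitted effect of over 25% in size.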 The following applies: NIH 3T3 cell viability, qHTS; at 92.2 µM (top of the series). Summed up:
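qHTS format; 40 hr compound exposure, 37 °C; CellTiter-Glo luminescence (cellular ATP) read-out after 20 min at RT. Decrease in ATP = cytotoxicity; AC50 from standard Hill fit.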
On the technique in general: Quantitative high-throughput screening tests each substance at several concentrations.

A short description of assay [3]: Cell Viability - Renal Proximal Tubule (AID 545).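 Further: 0% = DMSO only and -100% = 100 µM tamoxifen; nearly all actives have a fitted effect of over 40% in size.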 The following applies: renal proximal tubule cells viability; series mostly up to 91.7 µM. In a few lines:
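Rat renal proximal tubule primary cells, 1000/well, exposed to compounds for 40 hr at 37 °C in complete medium; cellular ATP read by CellTiter-Glo luminescence. AC50 from concentration-response fitted with standard Hill equation.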

A short description of assay [4]: Cell Viability - LYMP2-019 (AID 973).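 Further: 0% = DMSO alone and full effect = 92 µM tetraoctylammonium bromide; nearly all actives have a fitted effect of over 55% in size.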 Conditions: LYMP2-019 lymphoblastoid cell line viability; series mostly up to 92.2 µM. Summed up: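 qHTS, 1536-well; 2500 cells/well; 5 hr pre-incubation, 24 hr compound exposure, 37 C; CellTiter-Glo added, 30 min RT; luminescence read; AC50 via standard Hill equation.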
Assay [5] in a line: Cell Viability - LYMP2-021 (AID 974).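 Further: compound exposure lasts 24 hours at 37 °C; on the % scale 0 is the no-effect control and ±100 the full control effect; nearly all actives have a fitted effect of over 55% in size.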 The following applies: LYMP2-021 lymphoblastoid cells viability; series mostly up to 92.2 µM. Summed up:
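ATP luminescence (CellTiter-Glo, 30 min RT) after 24 h compound exposure at 37 C; 2500 human lymphoblastoid cells/well, 5 h settle beforehand. Cytotoxicity = concentration-dependent ATP drop, AC50 by Hill fit.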

Assay [6] is described as follows: Cell Viability - LYMP2-023 (AID 975).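 Further: cellular ATP measured by luciferase luminescence as viability proxy; cells exposed to compound for 24 hours at 37 °C; plate controls were DMSO only for no effect and 92 µM tetraoctylammonium bromide control for full effect; nearly all actives have a fitted effect of over 55% in size.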 The following applies: LYMP2-023 lymphoblastoid cell viability; series mostly up to 92.2 µM. In a few lines:
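CellTiter-Glo luminescence after 30 min at room temperature; decrease in intracellular ATP reflects toxicity. Cells: human lymphoblastoid line, 2500/well, 24 hr compound exposure at 37 C. AC50 fitted to standard Hill equation from concentration-response.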

A short description of assay [7]: Cell Viability - LYMP2-025 (AID 976).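 Further: plate controls were DMSO only for no effect and tetraoctylammonium bromide control for full effect.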 Conditions: LYMP2-025 lymphoblastoid cell viability; series mostly up to 92.2 µM. In a few lines:
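CellTiter-Glo luminescence (cellular ATP) after 24 h compound exposure at 37 C; LYMP2-025 human lymphoblastoid cells, 2500/well, complete medium. Tetraoctylammonium bromide positive control. AC50 by Hill equation fit of qHTS concentration-response.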

Assay [8] can be described thus: Cell Viability - LYMP2-002 (AID 977).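 Further: plate controls were DMSO only for no effect and 92 µM tetraoctylammonium bromide for full effect.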 Conditions: LYMP2-002 lymphoblastoid cell viability, qHTS; series mostly up to 92.2 µM. In a few lines:
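In this qHTS viability screen, 2500 human lymphoblastoid cells per well receive compound for 24 hr at 37 C, and luciferase-based ATP luminescence gives the viability signal. Tetraoctylammonium bromide serves as positive control.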

The nature of assay [9]: Cell Viability - LYMP2-006 (AID 978).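 Further: cells exposed to compound for 24 hours; on the % scale 0 is the no-effect control and ±100 the full control effect; nearly all actives have a fitted effect of over 60% in size.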 The following applies: LYMP2-006 lymphoblastoid cell viability, qHTS; series mostly up to 92.2 µM. In a few lines: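 Human lymphoblastoid cells (LYMP2-006), 2500/well in complete medium, were treated with compound for 24 hr at 37 C. Cellular ATP was read by CellTiter-Glo luminescence after 30 min, and AC50 values came from Hill-equation fits of concentration-response data.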

A short description of assay [10]: Cell Viability - LYMP2-008 (AID 980). Further: on the % scale 0 is the no-effect control and ±100 the full control effect; nearly all actives have a fitted effect of over 60% in size. Conditions: LYMP2-008 lymphoblastoid cell viability, qHTS; series mostly up to 92.2 µM. Summed up: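 Luminescent ATP read-out (CellTiter-Glo, 30 min RT) after 24 hr compound exposure at 37 C of human lymphoblastoid cells in complete medium. Decrease in ATP taken as cytotoxicity; AC50 derived by standard Hill fit of qHTS concentration-response data.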

A short description of assay [11]: Cell Viability - LYMP2-010 (AID 981).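 Further: cells exposed to compound for 24 hours at 37 °C; nearly all actives have a fitted effect of over 55% in size.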 Further: potency means the concentration at half of the fitted maximal effect. The following applies: LYMP2-010 lymphoblastoid cell viability, qHTS; series mostly up to 92.2 µM. In a few lines: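 qHTS cytotoxicity, 1536-well: 2500 cells/well, 5 hr settle, 24 hr compound at 37 C, CellTiter-Glo 30 min RT, luminescence read. Decrease in ATP = toxicity; AC50 via standard Hill equation. Positive control tetraoctylammonium bromide.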

The nature of assay [12]: Cell Viability - LYMP2-026 (AID 989). Further: on the % scale 0 is the no-effect control and ±100 the full control effect; nearly all actives have a fitted effect of over 50% in size. The following applies: LYMP2-026 lymphoblastoid cell viability, qHTS; series mostly up to 92.2 µM. In a few lines: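 qHTS cytotoxicity: 2500 cells/well, 5 hr 37 C, compound 24 hr 37 C, CellTiter-Glo 30 min RT, luminescence. Tetraoctylammonium bromide positive control. AC50 via standard Hill fit.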
Assay [13] can be described thus: Cell Viability - LYMP1-002 - Assay at 24 hr (AID 993). Further: on the % scale 0 is the no-effect control and ±100 the full control effect. The following applies: LYMP1-002 lymphoblastoid cells viability; series mostly up to 92.2 µM. In a few lines:
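CellTiter-Glo luminescence (intracellular ATP) after 24 h compound exposure, 37 C, in LYMP1-002 human lymphoblastoid cells; decreased ATP taken as cytotoxicity. AC50 from standard Hill fit of concentration-response curves.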

Assay [14] can be described thus: Cell Viability - LYMP1-002 - Assay at 40 hr (AID 994). Further: nearly all actives have a fitted effect of over 60% in size. Further: potency means the concentration at half of the fitted maximal effect. Conditions: LYMP1-002 lymphoblastoid cell viability; series mostly up to 92.2 µM. Summed up:
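qHTS cytotoxicity; 2500 cells/well, 5 hr 37 C settle, compound 40 hr 37 C. CellTiter-Glo, 30 min RT, luminescence (ATP). Concentration-response, Hill fit → AC50. Pos. ctrl tetraoctylammonium bromide.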

A short description of assay [15]: qHTS Assay for Identification of Small Molecule Inducers of Hypoxia Response (AID 2120; active means well fitted curve in the direction sought with a large enough effect in the signal ratio, with a control signal flat, not every such curve was filed as active; the % refers to the signal ratio; further: 0% is about no effect). The following applies: hypoxia response reporter cells, beta-lactamase ratio readout; series mostly up to 104 µM. In a few lines:
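Read-out: CCF4 FRET emission ratio 460nm/530nm (excitation 405nm), converted to %Activity, with AC50 fitted across a compound titration. ME-180 cells carried an HRE-driven beta-lactamase reporter; compound exposure 17 h, 37 degrees C.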

The target of assay [16] is Glucocorticoid receptor (Homo sapiens) (UniProt P04150). Description: qHTS assay for small molecule antagonists of glucocorticoid receptor signaling (AID 588533; active means well fitted inhibition curve with a large enough effect in the signal ratio, with a control signal flat, not every such curve was filed as active; the % refers to the signal ratio;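 further: cells stimulated with 2 nM dexamethasone as agonist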; further: potency means the concentration at half of the fitted maximal effect). The following applies: HeLa MMTV-bla, GRE beta-lactamase ratio, antagonist mode, 18 h; series mostly up to 76.8 µM. In a few lines: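 Antagonist-mode qHTS: compound titrations added to GRE-bla HeLa cells, then dexamethasone 2 nM final; 18 h, 37 C. CCF4 FRET fluorescence normalized to dexamethasone and DMSO; IC50 from Hill fit.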

Assay [17] concerns the target Peroxisome proliferator-activated receptor gamma (Homo sapiens) (UniProt P37231). Description: qHTS assay for small molecule agonists of peroxisome proliferator-activated receptor gamma signaling (AID 588536; active means well fitted curve in the direction sought with a large enough effect in the signal ratio, with a control signal flat, not every such curve was filed as active; the % refers to the signal ratio). The following applies: HEK293 PPARg-UAS-bla, beta-lactamase ratio, 16 h, percent of rosiglitazone response, DMSO as zero; series mostly up to 76.7 µM. In a few lines: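 Using GeneBLAzer HEK293 cells, response was quantified by CCF4 fluorescence and normalized between basal DMSO (0%) and rosiglitazone 2 uM (100%); curves yielded half-maximal stimulation concentration and efficacy.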

Assay [18] deals with Thyroid hormone receptor beta (Homo sapiens) (UniProt P10828). The experiment in a line: qHTS assay for small molecule agonists of thyroid hormone receptor beta signaling (AID 588545; calls by dose curve;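 further: 0% = DMSO only and 100% = 10 nM T3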). Conditions: TR-UAS-bla GripTite HEK 293, beta-lactamase ratio, agonist mode, 18 h; series mostly up to 76.7 µM. Summed up:
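Efficacy and EC50 values derive from Hill fits of qHTS titration data, normalized to 10 nM T3 and DMSO-only wells. HEK 293 reporter cells were stimulated for 18 hrs at 37 C, with beta-lactamase activity measured by CCF4 fluorescence.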

Assay [19] addresses Retinoic acid receptor RXR-alpha (Homo sapiens) (UniProt P19793). The experiment in a line: qHTS assay for small molecule antagonists of retinoid X receptor alpha signaling (AID 588546; active means well fitted inhibition curve with a large enough effect in the signal ratio, with a control signal flat, not every such curve was filed as active; the % refers to the signal ratio; further: on the % scale 0 is the no-effect control and ±100 the full control effect). The following applies: HEK293T RXRa-UAS-bla, beta-lactamase ratio, antagonist mode. Summed up: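 Beta-lactamase reporter inhibition, read as CCF4 fluorescence ratio (ex 405, em 460/530 nm) after 2 h at RT. HEK293T UAS-bla cells, 2500/well, were stimulated with 9-cis-RA at 500 or 100 nM final alongside test compound for 18 h at 37 C.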

Assay [20] addresses Peroxisome proliferator-activated receptor delta (Homo sapiens) (UniProt Q03181). Description: qHTS assay for small molecule agonists of peroxisome proliferator-activated receptor delta signaling (AID 588534; calls by dose curve;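 further: 0% = DMSO basal wells and 100% = positive control agonist at 10 µM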). The following applies: HEK293T PPARdelta-UAS-bla, beta-lactamase ratio, 18 h; series mostly up to 76.7 µM. Summed up: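 Titration series tested in agonist mode on beta-lactamase reporter cells; 18 hrs at 37 C after a 5 hr pre-incubation. Readout: CCF4 fluorescence, 2 hrs RT. Hill equation gives EC50 and maximal response.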

The values that follow come from PubChem BioAssay (NCATS).

SMILES strings stand for the structures. Where “and” joins values, the source holds several entries; their conditions need not be identical. Equal entries are not always repeated. Unmarked numbers belong to inactive results. Inconclusive results are not listed. Calls of active or inactive are those of the source. Unless noted, the call rests on the fitted dose curve; in most records, active means well fitted cell-killing curve with a large enough effect; inconclusive means small, poorly fitted or top-dose-only effect; inactive means flat fitted curve, though single readings scatter.

Sequence of Peroxisome proliferator-activated receptor gamma (Homo sapiens) (P37231 whole entry, looked up): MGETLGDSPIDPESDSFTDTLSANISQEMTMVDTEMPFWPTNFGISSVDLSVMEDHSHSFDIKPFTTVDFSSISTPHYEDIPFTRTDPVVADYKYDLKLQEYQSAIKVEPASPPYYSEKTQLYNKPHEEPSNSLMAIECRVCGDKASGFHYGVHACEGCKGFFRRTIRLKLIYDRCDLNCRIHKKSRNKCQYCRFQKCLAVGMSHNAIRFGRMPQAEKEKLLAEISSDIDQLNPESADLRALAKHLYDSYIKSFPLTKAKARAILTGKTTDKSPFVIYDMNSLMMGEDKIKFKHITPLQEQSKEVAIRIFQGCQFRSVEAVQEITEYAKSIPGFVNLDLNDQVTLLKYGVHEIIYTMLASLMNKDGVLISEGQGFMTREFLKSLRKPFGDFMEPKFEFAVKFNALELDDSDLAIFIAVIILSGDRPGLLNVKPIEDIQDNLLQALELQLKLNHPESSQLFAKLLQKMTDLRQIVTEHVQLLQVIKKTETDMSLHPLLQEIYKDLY
Sequence of Peroxisome proliferator-activated receptor delta (Homo sapiens) (Q03181 whole entry, looked up): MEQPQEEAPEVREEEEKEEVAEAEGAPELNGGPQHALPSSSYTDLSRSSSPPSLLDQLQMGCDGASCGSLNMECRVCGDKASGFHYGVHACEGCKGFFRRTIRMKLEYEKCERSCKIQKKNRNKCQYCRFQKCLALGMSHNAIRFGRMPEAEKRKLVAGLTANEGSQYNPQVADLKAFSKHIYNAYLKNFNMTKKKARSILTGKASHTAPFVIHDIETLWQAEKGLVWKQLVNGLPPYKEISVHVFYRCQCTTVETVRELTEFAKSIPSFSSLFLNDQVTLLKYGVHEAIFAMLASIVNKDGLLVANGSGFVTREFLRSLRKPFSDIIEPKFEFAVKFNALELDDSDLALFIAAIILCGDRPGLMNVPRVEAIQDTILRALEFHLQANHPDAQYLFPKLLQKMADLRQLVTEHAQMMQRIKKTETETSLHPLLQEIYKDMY
Sequence of Retinoic acid receptor RXR-alpha (Homo sapiens) (P19793 whole entry, looked up): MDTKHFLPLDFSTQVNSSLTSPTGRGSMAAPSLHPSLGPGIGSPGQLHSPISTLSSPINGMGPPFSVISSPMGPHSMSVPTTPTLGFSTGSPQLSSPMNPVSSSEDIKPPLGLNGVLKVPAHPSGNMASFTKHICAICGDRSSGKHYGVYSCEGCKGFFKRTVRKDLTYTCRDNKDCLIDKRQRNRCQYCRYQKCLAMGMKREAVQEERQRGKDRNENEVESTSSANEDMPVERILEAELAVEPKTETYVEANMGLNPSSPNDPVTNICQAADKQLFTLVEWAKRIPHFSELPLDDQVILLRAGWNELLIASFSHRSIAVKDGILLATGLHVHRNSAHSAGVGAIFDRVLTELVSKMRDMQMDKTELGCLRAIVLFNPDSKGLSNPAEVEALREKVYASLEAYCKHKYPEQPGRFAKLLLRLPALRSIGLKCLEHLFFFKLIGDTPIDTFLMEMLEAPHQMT
Sequence of Thyroid hormone receptor beta (Homo sapiens) (P10828 whole entry, looked up): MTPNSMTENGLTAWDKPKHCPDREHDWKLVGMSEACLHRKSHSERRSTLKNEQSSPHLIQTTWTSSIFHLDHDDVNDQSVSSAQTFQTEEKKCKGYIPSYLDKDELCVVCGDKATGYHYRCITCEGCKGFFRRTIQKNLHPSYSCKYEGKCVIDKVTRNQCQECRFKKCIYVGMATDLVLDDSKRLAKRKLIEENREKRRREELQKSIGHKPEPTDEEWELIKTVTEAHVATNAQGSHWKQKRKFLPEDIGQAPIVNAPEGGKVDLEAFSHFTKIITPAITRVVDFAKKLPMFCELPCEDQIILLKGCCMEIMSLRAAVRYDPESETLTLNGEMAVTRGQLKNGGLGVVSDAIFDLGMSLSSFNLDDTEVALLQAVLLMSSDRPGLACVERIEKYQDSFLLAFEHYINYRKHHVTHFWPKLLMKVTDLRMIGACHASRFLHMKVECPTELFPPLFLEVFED
Sequence of Glucocorticoid receptor (Homo sapiens) (P04150 whole entry, looked up): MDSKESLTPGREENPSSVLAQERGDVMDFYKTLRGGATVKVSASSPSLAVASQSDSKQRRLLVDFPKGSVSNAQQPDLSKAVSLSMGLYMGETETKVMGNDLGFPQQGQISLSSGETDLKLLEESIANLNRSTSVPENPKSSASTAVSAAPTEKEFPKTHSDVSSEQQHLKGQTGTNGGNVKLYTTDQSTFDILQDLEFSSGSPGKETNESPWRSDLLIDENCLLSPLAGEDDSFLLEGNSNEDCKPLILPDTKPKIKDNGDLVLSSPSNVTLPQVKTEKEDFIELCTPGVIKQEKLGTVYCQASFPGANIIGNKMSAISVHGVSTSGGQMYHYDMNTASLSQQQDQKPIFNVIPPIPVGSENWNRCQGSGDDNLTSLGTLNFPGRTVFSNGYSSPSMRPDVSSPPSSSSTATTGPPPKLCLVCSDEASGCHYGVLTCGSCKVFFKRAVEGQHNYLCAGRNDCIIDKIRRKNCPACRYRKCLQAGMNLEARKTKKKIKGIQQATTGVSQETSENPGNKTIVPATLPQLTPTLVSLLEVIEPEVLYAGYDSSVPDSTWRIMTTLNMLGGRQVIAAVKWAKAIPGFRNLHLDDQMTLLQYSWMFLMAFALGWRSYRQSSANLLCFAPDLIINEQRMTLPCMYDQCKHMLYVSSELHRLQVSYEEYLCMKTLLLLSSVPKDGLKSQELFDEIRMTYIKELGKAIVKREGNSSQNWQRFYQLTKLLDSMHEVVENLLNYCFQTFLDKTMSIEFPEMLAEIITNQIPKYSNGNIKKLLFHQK

In the case of `CC(C)COC(=O)c1ccccc1C(=O)OCC(C)C`, the activity change, negative = cytotoxicity in assay [1] was -12.6%; in [2], -26.2%. Also, the outcome in assay [3], in assay [4], in assay [5], in assay [6], in assay [7] and in assay [8] was inactive. Moreover, the outcome in assay [9], in assay [10], in assay [12], in [13], in [15] and in [17] was inactive. Besides, the Potency result in assay [11], in [14], in assay [16] and in assay [18] was “inactive” throughout. In addition, the max response in [19] is 12.8%.

As to `Oc1ccccc1O`, the Potency in assay [11] was 20 µM (active); in assay [14], 15.8 µM (active); in assay [16] it was 35.5 µM (active). In addition, in [20], the Potency result is “inactive”.

In the case of `CC(=O)/C=C/c1ccccc1`, the figures for the activity change, negative = cytotoxicity in [1] and in assay [2] were -5.72% and -123% (active), respectively. Further, the call in assay [3], in assay [4], in [5], in assay [6], in [7] and in assay [8] was inactive. Further, the molecule was called inactive in assay [9], in assay [10], in [12], in [13], in assay [15] and in [17]. The Potency entry in assay [11], in assay [14], in assay [16] and in [20] was “inactive” each time. For the same molecule, the max response in assay [19] is 11.5%.

`COC1=CC(=O)OC(CCc2ccc3c(c2)OCO3)C1` (configuration not stated): the activity change, negative = cytotoxicity in assay [1] is -20.1%. Further, the molecule was called inactive in [3], in [4], in [5], in assay [6], in [7] and in assay [8]. In addition, the outcome in [9], in [10], in assay [12], in assay [13], in assay [15] and in [17] was inactive. The Potency entry in assay [18] is “inactive”.

On to `Oc1ccccc1Cl`, for which the activity change, negative = cytotoxicity in assay [1] was -11.6%; in [2], -20.7%. The outcome in [3], in [4], in assay [5], in [6], in [7] and in assay [8] was inactive. For the same molecule, the molecule was called inactive in assay [9], in [10], in assay [12], in assay [13], in assay [15] and in [17]. The Potency entry in [11], in assay [14], in [16], in assay [20] and in [18] was “inactive” in each case. Further, the max response in assay [19] is 10.4%.

For the molecule `C=CC(=C)CCC=C(C)C`, the Potency result in [20] is “inactive”.

`c1ccc(Nc2ccc3ccccc3c2)cc1`: in assay [2], the activity change, negative = cytotoxicity is -27%. The result in [4], in [5], in assay [6], in assay [7], in assay [8] and in [9] was inactive. Also, the outcome in assay [10], in [12], in [13], in assay [15] and in [17] was inactive. The Potency entry in assay [11], in assay [14], in [16], in assay [20] and in [18] was “inactive” in each case. In addition, in assay [19], the max response is 4.38% and -18.9%.

As to `c1ccc2c(c1)-c1cccc3cccc-2c13`, the activity change, negative = cytotoxicity is -25.7% in [1] and -24% in assay [2]. Further, the molecule was classed as inactive in assay [3], in [4], in assay [5], in assay [6], in assay [7] and in assay [8]. For the same molecule, the call in assay [9], in assay [10], in [12] and in assay [13] was inactive. In addition, the Potency result in assay [11], in assay [14], in assay [20] and in assay [18] was “inactive” throughout. In addition, the max response in assay [19] was -2.14%.

Turning to `CCOC(=O)c1ccccc1N`, the activity change, negative = cytotoxicity in assay [1] is 3.3%; in assay [2] it was -0.518%. In addition, the outcome in assay [3], in assay [4], in [5], in assay [6], in assay [7] and in [8] was inactive. The call in [9], in assay [10], in assay [12], in assay [13], in assay [15] and in assay [17] was inactive. Moreover, the Potency result in assay [11], in assay [14], in [16], in assay [20] and in assay [18] was “inactive” in each case. In assay [19], the max response is 10.1%.
